Experimental data from PubChem BioAssay AID1159580 (chemical genetic matrix, 2015).
Values joined by “and” are separate entries in the source; they are usually repeats but may differ in a detail not shown here. Equal values may be shown once. Hit rate of the full screen: of about 5,500 compounds, about 2,000 (36%) were called active. About 18% were inconclusive and are not listed. Cut-off read from the data, not from the text of the source: active = normalized growth mostly below about 0.91 (no sharp cut-off); inconclusive = no clear call, values can overlap the other calls; inactive = mostly above about 0.92. Some of the results follow.

Assay: chemical genetic growth profiling, strain panel (AID 1159580);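 note: tested at 20 µM; growth read once vehicle control cultures reached saturation at 30 °C; 1 = growth at the plate median or of vehicle wells; lower values mean less growth of the strain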
Details: S. cerevisiae deletion strains, growth OD

Measured: normalized growth

CCCCCCCCCCCCCCCC(=O)OC/C=C(C)/C=C/C=C(C)/C=C/C1=C(C)CCCC1(C)C
inactive: locus YAL013W, strain DEP1, hits give low values 0.994 | locus YAL021C, strain ccr4, hits give low values 1.04 | locus YAL026C, strain drs2, hits give low values 1.02 | locus YAL030W, strain snc1, hits give low values 1.03 | locus YBL061C, strain skt5, hits give low values 1.02 | locus YBR009C, strain hhf1, hits give low values 0.995 | locus YBR021W, strain FUR4, hits give low values 0.977 | locus YBR023C, strain chs3, hits give low values 1 | locus YBR171W, strain sec66, hits give low values 1.02 | locus YBR229C, strain ROT2, hits give low values 0.992 | locus YBR231C, strain swc5, hits give low values 0.931 | locus YBR279W, strain paf1, hits give low values 1.01 | locus YCL011C, strain gbp2, hits give low values 1 | locus YCL016C, strain dcc1, hits give low values 1 | locus YCL029C, strain bik1, hits give low values 0.999 | locus YCL069W, strain vba3, hits give low values 1.01 | locus YCR088W, strain abp1, hits give low values 1.02 | locus YDL005C, strain med2, hits give low values 1.03 | locus YDL035C, strain GPR1, hits give low values 0.978 | locus YDL040C, strain nat1, hits give low values 1.01 | locus YDL074C, strain BRE1, hits give low values 1 | locus YDL101C, strain DUN1, hits give low values 0.993 | locus YDL185W, strain tfp1, hits give low values 0.992 | locus YDL192W, strain arf1, hits give low values 0.994 | locus YDR001C, strain nth1, hits give low values 1.02 | locus YDR069C, strain doa4, hits give low values 1 | locus YDR101C, strain arx1, hits give low values 1.02 | locus YDR137W, strain rgp1, hits give low values 1.03 | locus YDR150W, strain NUM1, hits give low values 1 | locus YDR159W, strain sac3, hits give low values 0.963 | locus YDR162C, strain NBP2, hits give low values 0.973 | locus YDR195W, strain ref2 1.04 | locus YDR297W, strain sur2, hits give low values 1.03 | locus YDR318W, strain mcm21, hits give low values 0.999 | locus YDR334W, strain swr1, hits give low values 1.03 | locus YDR335W, strain msn5, hits give low values 1.04 | locus YDR388W, hits give low values 1.02 | locus YDR392W, strain spt3, hits give low values 1.05 | locus YDR502C, strain sam2, hits give low values 0.994 | locus YEL003W, strain gim4, hits give low values 1.01 | locus YEL037C, strain rad23, hits give low values 1.02 | locus YEL061C, strain CIN8 (second series), hits give low values 1.02 | locus YEL061C, strain CIN8, hits give low values 0.993 | locus YER015W, strain faa2, hits give low values 1.02 | locus YER016W, strain bim1, hits give low values 1.02 | locus YER110C, hits give low values 0.985 | locus YER111C, strain swi4, hits give low values 1.02 | locus YER155C, strain BEM2 (second series), hits give low values 1.03 | locus YER155C, strain BEM2, hits give low values 0.998 | locus YER167W, strain BCK2, hits give low values 0.989 | locus YFR010W, strain ubp6, hits give low values 1.03 | locus YGL078C, strain dbp3, hits give low values 0.993 | locus YGL086W, strain mad1, hits give low values 1.01 | locus YGL167C, strain pmr1, hits give low values 1.02 | locus YGL173C, strain kem1, hits give low values 1.01 | locus YGL227W, strain vid30, hits give low values 1.01 | locus YGL240W, strain doc1, hits give low values 1.03 | locus YGL248W, strain PDE1, hits give low values 1 | locus YGL253W, strain hxk2, hits give low values 0.976 | locus YGR135W, strain pre9, hits give low values 0.929 | locus YGR252W, strain gcn5, hits give low values 1.04 | locus YHR013C, strain ard1, hits give low values 1.05 | locus YHR027C, strain rpn1, hits give low values 0.969 | locus YHR030C, strain SLT2, hits give low values 0.995 and 0.963 | locus YHR079C, strain IRE1 (second series), hits give low values 1.01 | locus YHR079C, strain IRE1, hits give low values 0.925 | locus YHR094C, strain hxt1, hits give low values 0.983 | locus YHR129C, strain ARP1, hits give low values 0.999 | locus YHR142W, strain chs7, hits give low values 1.01 | locus YHR200W, strain rpn10, hits give low values 0.998 | locus YIL066C, strain RNR3, hits give low values 0.987 | locus YIL073C, strain SPO22, hits give low values 0.879 | locus YIL125W, strain kgd1, hits give low values 0.992 | locus YIR030C, strain dcg1, hits give low values 0.989 | locus YJL092W, strain hpr5, hits give low values 1.02 | locus YJL095W, strain BCK1 (second series), hits give low values 1.03 | locus YJL095W, strain BCK1, hits give low values 0.995 and 0.989 | locus YJL115W, strain asf1, hits give low values 1.02 | locus YJL129C, strain trk1, hits give low values 1.04 | locus YJL134W, strain LCB3, hits give low values 0.991 | locus YJL154C, strain vps35, hits give low values 1.02 | locus YJL164C, strain tpk1, hits give low values 0.996 | locus YJL166W, strain qcr8, hits give low values 1.04 | locus YJL168C, strain set2, hits give low values 0.994 | locus YJL187C, strain SWE1 (second series), hits give low values 1.01 | locus YJL187C, strain SWE1, hits give low values 1.03 | locus YJR043C, strain POL32, hits give low values 0.995 | locus YJR066W, strain TOR1, hits give low values 0.901 | locus YKL009W, strain mrt4, hits give low values 0.993 | locus YKL068W, hits give low values 0.985 | locus YKL085W, strain MDH1 (second series), hits give low values 0.985 | locus YKL085W, strain MDH1, hits give low values 0.985 | locus YKL160W, strain elf1, hits give low values 1.02 | locus YKL190W, strain CNB1, hits give low values 0.998 | locus YKR001C, strain vps1, hits give low values 0.991 | locus YKR026C, strain gcn3, hits give low values 1.03 | locus YKR091W, strain srl3, hits give low values 1.01 | locus YLL001W, strain dnm1, hits give low values 1.01 | locus YLL026W, hits give low values 0.975 | locus YLL041C, strain sdh2, hits give low values 1.02 | locus YLR027C, strain aat2, hits give low values 1.01 | locus YLR039C, strain RIC1, hits give low values 1 | locus YLR058C, strain SHM2, hits give low values 0.988 | locus YLR102C, strain apc9, hits give low values 0.993 | locus YLR113W, strain HOG1, hits give low values 0.99 | locus YLR221C, strain rsa3, hits give low values 0.98 | locus YLR258W, strain gsy2, hits give low values 1 | locus YLR262C, strain YPT6 (second series), hits give low values 1.01 | locus YLR262C, strain YPT6, hits give low values 1.04 | locus YLR268W, strain sec22, hits give low values 0.996 | locus YLR320W, strain mms22, hits give low values 1 | locus YLR330W, strain CHS5, hits give low values 0.993 | locus YLR342W, strain FKS1 (second series), hits give low values 0.993 | locus YLR342W, strain FKS1, hits give low values 1.02 | locus YLR357W, strain rsc2, hits give low values 0.994 | locus YLR370C, strain arc18, hits give low values 1.02 | locus YLR371W, strain rom2, hits give low values 1 | locus YLR384C, strain iki3, hits give low values 1.02 | locus YLR418C, strain cdc73, hits give low values 0.922 | locus YML016C, strain PPZ1, hits give low values 0.994 | locus YML032C, strain rad52, hits give low values 1.01 | locus YML120C, strain ndi1, hits give low values 1.05 | locus YML124C, strain tub3, hits give low values 0.993 | locus YMR058W, strain fet3, hits give low values 0.999 | locus YMR078C, strain ctf18, hits give low values 0.996 | locus YMR125W, strain sto1, hits give low values 1.01 | locus YMR129W, hits give low values 1.01 | locus YMR205C, strain PFK2, hits give low values 1.01 | locus YMR223W, strain ubp8, hits give low values 0.959 | locus YMR231W, strain pep5, hits give low values 1.02 | locus YMR263W, strain SAP30, hits give low values 1 | locus YMR307W, strain GAS1, hits give low values 1 | locus YNL067W, strain RPL9B, hits give low values 1.02 | locus YNL071W, strain lat1, hits give low values 0.97 | locus YNL153C, strain GIM3, hits give low values 1.04 | locus YNL183C, strain NPR1, hits give low values 0.967 | locus YNL209W, strain ssb2, hits give low values 0.991 | locus YNL233W, strain BNI4, hits give low values 0.994 | locus YNL248C, strain rpa49, hits give low values 1.05 | locus YNL250W, strain rad50, hits give low values 1.01 | locus YNL271C, strain bni1, hits give low values 0.995 | locus YNL298W, strain CLA4, hits give low values 1 | locus YNL307C, strain MCK1, hits give low values 0.989 | locus YNL322C, strain KRE1 (second series), hits give low values 1.04 | locus YNR049C, strain mso1, hits give low values 1.02 | locus YNR052C, strain pop2, hits give low values 0.998 | locus YOL012C, strain htz1 0.785 | locus YOL147C, strain pex11, hits give low values 0.991 | locus YOR001W, strain rrp6, hits give low values 1.05 | locus YOR061W, strain CKA2, hits give low values 0.99 | locus YOR069W, strain VPS5, hits give low values 0.992 | locus YOR070C, strain gyp1, hits give low values 1.01 | locus YOR080W, strain dia2, hits give low values 1.02 | locus YOR083W, strain WHI5, hits give low values 0.984 | locus YOR106W, strain vam3, hits give low values 0.962 | locus YOR136W, strain idh2, hits give low values 1 | locus YOR144C, strain elg1, hits give low values 0.99 | locus YOR184W, strain ser1, hits give low values 0.991 | locus YOR231W, strain MKK1, hits give low values 0.974 | locus YOR265W, strain rbl2, hits give low values 1.02 | locus YOR270C, strain vph1, hits give low values 1.05 | locus YOR290C, strain snf2, hits give low values 1.03 | locus YOR316C, strain cot1, hits give low values 0.992 | locus YPL051W, strain arl3, hits give low values 1.02 | locus YPL078C, strain atp4, hits give low values 1.01 | locus YPL106C, strain sse1, hits give low values 1.07 | locus YPL240C, strain hsp82, hits give low values 1.01 | locus YPL256C, strain CLN2, hits give low values 0.916 | locus YPR119W, strain clb2, hits give low values 0.998 | locus YPR141C, strain kar3, hits give low values 0.983 | locus YPR163C, strain tif3, hits give low values 1 | locus YPR167C, strain met16, hits give low values 0.992 | strain wtn01, hits give low values 0.972
